# Results reported in the supplement of paper PMC7261846.
# ± gives the uncertainty stated by the source.
# System: Candida albicans SNY425 biofilm
# Test: biofilm OD600 with compound plus antifungal (OD600 (absorbance)); higher = more biofilm remaining
# [1] = assay detail: disruption of 24-h mature biofilm (compound + antifungal for a second 24 h)
# [2] = assay detail: sustained inhibition (compound + antifungal during 90-min adherence and 24-h growth)
Compound,biofilm OD600 [1],biofilm OD600 [2]
CN1C(=O)[C@]23CC4=CC=C[C@H](O)[C@H]4N2C(=O)[C@@]1(CO)SS3 [Gliotoxin] + OC(Cn1cncn1)(Cn1cncn1)c1ccc(F)cc1F [fluconazole] (first compound 1 µM),0.211 ± 0.0079,0.0782 ± 0.0052
NCCc1ccc(S(=O)(=O)F)cc1 + OC(Cn1cncn1)(Cn1cncn1)c1ccc(F)cc1F [fluconazole] (first compound 4 µM),0.278 ± 0.0089,0.109 ± 0.0077
NCCc1ccc(S(=O)(=O)F)cc1 + C[C@@H]1[C@H](O)[C@@H](C)/C=C/C=C/C=C/C=C/C=C/C=C/C=C/[C@H](O[C@@H]2O[C@H](C)[C@@H](O)[C@H](N)[C@@H]2O)C[C@@H]2O[C@](O)(C[C@@H](O)C[C@@H](O)[C@H](O)CC[C@@H](O)C[C@@H](O)CC(=O)O[C@H]1C)C[C@H](O)[C@H]2C(=O)O [amphotericin B] (first compound 4 µM),0.303 ± 0.0047,0.184 ± 0.011
NCCc1ccc(S(=O)(=O)F)cc1 + CC[C@H](C)C[C@H](C)CCCCCCCCC(=O)N[C@H]1C[C@@H](O)[C@@H](NCCN)NC(=O)[C@@H]2[C@@H](O)CCN2C(=O)[C@H]([C@H](O)CCN)NC(=O)[C@H]([C@H](O)[C@@H](O)c2ccc(O)cc2)NC(=O)[C@@H]2C[C@@H](O)CN2C(=O)[C@H]([C@@H](C)O)NC1=O [caspofungin] (first compound 4 µM),0.29 ± 0.0053,0.172 ± 0.0053
CN1C(=O)[C@]23CC4=CC=C[C@H](O)[C@H]4N2C(=O)[C@@]1(CO)SS3 [Gliotoxin] + CC[C@H](C)C[C@H](C)CCCCCCCCC(=O)N[C@H]1C[C@@H](O)[C@@H](NCCN)NC(=O)[C@@H]2[C@@H](O)CCN2C(=O)[C@H]([C@H](O)CCN)NC(=O)[C@H]([C@H](O)[C@@H](O)c2ccc(O)cc2)NC(=O)[C@@H]2C[C@@H](O)CN2C(=O)[C@H]([C@@H](C)O)NC1=O [caspofungin] (first compound 1 µM),0.217 ± 0.0081,0.0858 ± 0.0052
CN1C(=O)[C@]23CC4=CC=C[C@H](O)[C@H]4N2C(=O)[C@@]1(CO)SS3 [Gliotoxin] + C[C@@H]1[C@H](O)[C@@H](C)/C=C/C=C/C=C/C=C/C=C/C=C/C=C/[C@H](O[C@@H]2O[C@H](C)[C@@H](O)[C@H](N)[C@@H]2O)C[C@@H]2O[C@](O)(C[C@@H](O)C[C@@H](O)[C@H](O)CC[C@@H](O)C[C@@H](O)CC(=O)O[C@H]1C)C[C@H](O)[C@H]2C(=O)O [amphotericin B] (first compound 1 µM),0.226 ± 0.0062,0.0908 ± 0.0077
